According to the supplement of paper PMC9262897, “Low-cost anti-mycobacterial drug discovery using engineered E. coli” (Nature Communications, 2022):
Structures can show the parent of a compound that is named as a salt. ± gives the standard deviation of the averaged measurements.

Each molecule was assayed on E. coli TESEC Alr+ wild-type control (assay: growth (OD600 after 10 h); higher = more growth (less inhibition)). Conditions: compound 0.1 mM; raw OD600 reference: median of DMSO wells 0.49, cell-free background 0.052.
Method: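 TESEC Mtb Alr E. coli (ΔaraC ΔtolC ΔentC Δalr ΔdadX, arabinose-inducible Mtb Alr) or the Alr+ wild-type control strain, grown in defined M9-fructose medium without D-alanine in 96-well plates with Prestwick library compounds at 0.1 mM and 1% DMSO. Low Alr induction is 0.1 µM arabinose and high induction is 10 mM arabinose.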
`Oc1ccc2c3c1O[C@H]1[C@@H](O)CC[C@@]4(O)[C@@H](C2)N(CC2CCC2)CC[C@]314` [Nalbuphine hydrochloride] was tested, and the growth was 0.515 ± 0.011.
`O=[N+]([O-])O[C@@H]1CO[C@H]2[C@@H]1OC[C@@H]2O` [Isosorbide mononitrate] was tested, and the growth was 0.548 ± 0.053.
Work on `O=P1(NCCCl)OCCCN1CCCl` (stereo not given) [Ifosfamide] yielded a growth of 0.517 ± 0.077.
With `C[C@]12CC[C@@H]3c4ccc(OC(=O)N(CCCl)CCCl)cc4CC[C@H]3[C@@H]1CC[C@@H]2O` [Estramustine] the growth was 0.399 ± 0.008.
Molecule `CC(=O)OCC1=C(C(=O)O)N2C(=O)[C@@H](N)[C@H]2SC1` [Cephalosporanic acid, 7-amino] has a growth of 0.649 ± 0.029.
`CCCC[N+]1(C)[C@@H]2CC(OC(=O)[C@H](CO)c3ccccc3)C[C@H]1[C@@H]1O[C@@H]12` (stereo not given in full) [Butylscopolammonium (n-) bromide] showed a growth of 0.531 ± 0.1.
For `C[C@]12C[C@H]3S[C@H]3C[C@@H]1CC[C@@H]1[C@@H]2CC[C@]2(C)[C@@H](O)CC[C@@H]12` [Epitiostanol], the growth was 0.534 ± 0.0058.
Molecule `C[CH2][Hg][S]c1ccccc1C(=O)[O-].[Na+]` [Thimerosal] has a growth of 0.216 ± 0.1.
`CC(C)(C)NCC(O)c1ccccc1Cl` (stereo not given) [Tulobuterol] gave a growth of 0.507 ± 0.082.
`C[C@]12CC[C@H](O)C[C@@H]1CC[C@@H]1[C@@H]2CC[C@]2(C)C(=O)CC[C@@H]12` [Epiandrosterone] gave a growth of 0.252 ± 0.013.
In the case of `O=c1[nH]c2ccccc2n1C1CCN(CCCC(c2ccc(F)cc2)c2ccc(F)cc2)CC1` [Pimozide], the growth is reported as 0.52 ± 0.043.
With `C1CCc2nnnn2CC1` [Pentylenetetrazole] the growth was 0.46 ± 0.054.
`CC[C@@]1([C@@H]2O[C@@H]([C@H]3O[C@@](O)(CO)[C@H](C)C[C@@H]3C)C[C@@H]2C)CC[C@H]([C@]2(C)CC[C@]3(C[C@H](O)[C@@H](C)[C@@H]([C@@H](C)[C@@H](OC)[C@H](C)C(=O)O)O3)O2)O1` [Monensin sodium salt] showed a growth of 0.408 ± 0.05.
`CCCN1C[C@H](CSC)C[C@@H]2c3cccc4[nH]cc(c34)C[C@H]21` [Pergolide mesylate] was tested, and the growth was 0.529 ± 0.017.
Work on `CC[N+]1(C)CCCC(OC(=O)C(O)(c2ccccc2)c2ccccc2)C1` (stereo not given) [Pipenzolate bromide] yielded a growth of 0.424 ± 0.016.
With `CC(C)[N+](C)(CCC(C(N)=O)(c1ccccc1)c1ccccc1)C(C)C` [Isopropamide iodide] the growth was 0.516 ± 0.045.
`CC(CCc1ccccc1)NC(C)C(O)c1ccc(O)cc1` (stereo not given) [Nylidrin] showed a growth of 0.491 ± 0.052.
`CNC(C)(C)Cc1ccccc1` [Mephentermine hemisulfate] was tested, and the growth was 0.48 ± 0.047.
`C=CCN1CC[C@]23c4c5ccc(O)c4O[C@H]2C(=O)CC[C@@]3(O)[C@H]1C5` [Naloxone hydrochloride] was tested, and the growth was 0.479 ± 0.016.
Molecule `CCCC(C)C1(CC)C(=O)NC(=O)NC1=O` (stereo not given) [Pentobarbital] has a growth of 0.432 ± 0.011.
Molecule `O=C(NCNC(=O)NC1C(=O)NC(=O)N1CO)NC1C(=O)NC(=O)N1CO` (stereo not given) [Imidurea] has a growth of 0.545 ± 0.022.
For `O=[N+]([O-])O[C@H]1CO[C@H]2[C@@H]1OC[C@H]2O[N+](=O)[O-]` [Isosorbide dinitrate], the growth was 0.474 ± 0.092.
With `CCC1=C[C@H]2CN3CCc4c([nH]c5ccccc45)[C@](C(=O)OC)(C2)[C@H]13` [Catharanthine] the growth was 0.4419 ± 0.0012.
`C[C@@H]1CC[C@H]2[C@@H](C)C(=O)O[C@@H]3O[C@@]4(C)CC[C@@H]1[C@]32OO4` [Artemisinin] showed a growth of 0.33 ± 0.0069.
Molecule `Fc1ccc(C(OCCN2CCN(CCCc3ccccc3)CC2)c2ccc(F)cc2)cc1` has a growth of 0.04777 ± 0.00025.
`C[C@]12Cc3c[nH]nc3C[C@@H]1CC[C@@H]1[C@@H]2CC[C@@]2(C)[C@H]1CC[C@]2(C)O` [Stanozolol] showed a growth of 0.47 ± 0.038.
In the case of `CN1[C@@H]2C[C@@H](OC(=O)[C@H](CO)c3ccccc3)C[C@H]1[C@@H]1O[C@@H]12` [Scopolamine hydrochloride], the growth is reported as 0.469 ± 0.026.
`CC(=O)OC1CN2CCC1CC2` (stereo not given) [Aceclidine Hydrochloride] was tested, and the growth was 0.459 ± 0.015.
`CC(=O)O[C@H]1C[C@@H]2CC[C@@H]3[C@H](CC[C@@]4(C)[C@H]3C[C@H]([N+]3(C)CCCCC3)[C@@H]4OC(C)=O)[C@@]2(C)C[C@@H]1[N+]1(C)CCCCC1` [Pancuronium bromide] showed a growth of 0.506 ± 0.021.
For `CC(N)C(O)c1ccccc1` (stereo not given) [Phenylpropanolamine hydrochloride], the growth was 0.527 ± 0.077.
`O[C@@H]1CCCC[C@H]1N1CCC(c2ccccc2)CC1` [L(-)-vesamicol hydrochloride] gave a growth of 0.521 ± 0.091.
`O=C(CCCN1CCC(n2c(=O)[nH]c3ccccc32)CC1)c1ccc(F)cc1` [Benperidol] was tested, and the growth was 0.407 ± 0.02.
In the case of `CCC(COC(=O)c1cc(OC)c(OC)c(OC)c1)(c1ccccc1)N(C)C` (stereo not given) [Trimebutine], the growth is reported as 0.255 ± 0.018.
Molecule `C=C1C[C@@H]2[C@H](CC[C@]3(C)C(=O)CC[C@@H]23)[C@@]2(C)C=CC(=O)C=C12` [Exemestane] has a growth of 0.322 ± 0.0079.
`C#C[C@]1(O)CC[C@H]2[C@@H]3CCC4=CC(=O)CC[C@]4(C)[C@H]3CC[C@@]21C` [Ethisterone] gave a growth of 0.48 ± 0.055.
For `C[C@]12COC(=O)C[C@@H]1CC[C@@H]1[C@@H]2CC[C@@]2(C)[C@H]1CC[C@]2(C)O` [Oxandrolone], the growth was 0.435 ± 0.042.
`CN(C)C(=O)Oc1cc(OC(=O)N(C)C)cc(C(O)CNC(C)(C)C)c1` (stereo not given) [Bambuterol hydrochloride] gave a growth of 0.618 ± 0.051.
Work on `CCN(C(C)=O)c1cccc(-c2ccnc3c(C#N)cnn23)c1` [Zaleplon] yielded a growth of 0.504 ± 0.065.
`CN[C@@H]1[C@@H](O)[C@@H](O[C@@H]2[C@@H](O)[C@H](O[C@H]3O[C@H](CN)CC[C@H]3N)[C@@H](N)C[C@H]2N)OC[C@]1(C)O.CN[C@@H]1[C@@H](O)[C@@H](O[C@@H]2[C@@H](O)[C@H](O[C@H]3O[C@H]([C@@H](C)N)CC[C@H]3N)[C@@H](N)C[C@H]2N)OC[C@]1(C)O.CN[C@@H]1[C@@H](O)[C@@H](O[C@@H]2[C@@H](O)[C@H](O[C@H]3O[C@H]([C@@H](C)NC)CC[C@H]3N)[C@@H](N)C[C@H]2N)OC[C@]1(C)O` [Gentamicine sulfate] was tested, and the growth was 0.0643 ± 0.0096.
Work on `CC(C)N(CCC(C(N)=O)(c1ccccc1)c1ccccn1)C(C)C` (stereo not given) [Disopyramide] yielded a growth of 0.543 ± 0.056.
